# High-throughput results (PubChem)
# Only some compounds are listed: those with a hit (about 19% of all), similar ones and a draw of the others.
# DT40 TDP1 no CPT = qHTS for Inhibitors of human tyrosyl-DNA phosphodiesterase 1 (TDP1): qHTS in cells in absence of CPT. DT40 Tdp1-/- hTDP1 cells, no CPT, ATP luminescence, 48 h. Potency, µM (highest dose often 46.2 µM), for the others: top-dose activity change, negative = growth inhibition, usual class: inhibitors. AID 686978, 2013. actives 15% (n = 420,000); also: potency is read from the fitted curve at half-maximal effect; nearly all actives have a fitted effect of over 55% in size
#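 Seeded 400 DT40-hTDP1 cells/well (vehicle DMSO, no 20 nM CPT); pinned compounds; ≥48 hr at 37 °C; CellTiter-Glo luminescence as viability measure.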
# TDP1 cell CPT = growth inhibition of DT40 Tdp1-/-;hTDP1 cells with camptothecin (screen for TDP1 inhibitors). chicken DT40 Tdp1-/-;hTDP1 cells + 20 nM CPT, ATP luminescence, 48 h. Potency, µM (top dose mostly 46.2 µM), for inactives: top-dose activity change, negative = growth inhibition, actives largely listed as inhibitors. actives 12% (n = 420,000); also: potency is read from the fitted curve at half-maximal effect; nearly all actives have a fitted effect of over 55% in size
#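 Cell growth measured by CellTiter-Glo luminescence after a minimum 48 h, 37 C compound exposure with 20 nM CPT in Tdp1-knockout DT40 cells stably expressing hTDP1, seeded 400/well; qHTS titration format.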
# HT1080 IDH1KD tx = HT-1080 IDH1 knockdown cell toxicity (counter line) | HT-1080 IDH1 knockdown viability, ATP luminescence, 48 h | Potency, µM (top dose mostly 46.1 µM), for the others: at the highest dose activity, negative = toxicity, most hits filed as cytotoxic | actives 2% (n = 360,000);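 also: potency is read from the fitted curve at half-maximal effect; 0% = DMSO wells and -100% = cell-free medium wells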
#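 In this qHTS, HT-1080 cells depleted of IDH1 are exposed for 48 h at 37 °C to compound titrations. Toxicity is scored from CellTiter-Glo luminescence, with DMSO as full viability and medium alone as none.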
# HT1080-NT tox = kills 2HG-producing HT-1080-NT fibrosarcoma cells; AID 686970; Potency, µM (highest dose often 46.1 µM), for inactives: top-dose activity, negative = less viability, actives largely listed as cytotoxic; actives 1.6% (n = 360,000); HT-1080-NT fibrosarcoma viability, CellTiter-Glo ATP luminescence, 48 h;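 also: NT is the 2HG producing partner of a matched IDH1 knockdown line; potency is read from the fitted curve at half-maximal effect; 0% = DMSO-treated cells and -100% = media-only wells without cells; nearly all actives have a fitted effect of over 55% in size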
#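 HT-1080-NT fibrosarcoma cells (2HG-overproducing), 750 cells/well in RPMI with 5% FBS, dosed after 2 h and incubated 48 h at 37C. CellTiter-Glo luminescence normalized to DMSO and no-cell wells; concentration-response curves fitted and classed.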
# IL-1B inflam inh = blocks inflammasome-driven IL-1 beta release | THP-1 LPS/ATP IL-1B secretion, AlphaLISA, 16 h; hits give low values | activity change, % at 57.5 µM | actives 4.7% (n = 360,000); in the data active = activity change below about -50%; inconclusive = mostly about -30% to -49%
#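 THP-1 cells pretreated 1 hr with compounds (up to 57.5 uM final), then stimulated with LPS (250 ng/mL final) plus ATP (1.25 mM final); secreted IL-1B measured by AlphaLISA after 16 hr, decreased signal indicating inhibition.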
# * marks the source's active call; other numbers are inactive results; u = inconclusive; x = no result given; [ ] = remark or other dose. Unless noted, calls follow the shape of the dose curve; as a rule, active = well fitted curve in the direction sought with a large enough effect; inconclusive = small, poorly fitted or top-dose-only effect, or another doubt; inactive = no such curve, though single readings can be large; an effect the other way counts as inactive or inconclusive. Unless noted, % is scaled to controls: 0 for no effect and ±100 for the full control effect.
SMILES,DT40 TDP1 no CPT,TDP1 cell CPT,HT1080 IDH1KD tx,HT1080-NT tox,IL-1B inflam inh
CC(C)c1c(C(=O)NCc2ccncc2)cnn1-c1nccc(-c2cccs2)n1,-19%,-12%[9.04 µM],x,x,x
COc1ccc(-n2nc(C(=O)N3CCN(c4cccc(C)c4)C(C)C3)c3c4ccccc4n(C)c3c2=O)cc1 (stereo not drawn),u,-11%,x,x,x
O=C1OCCN1C(=O)[C@H]1[C@H](c2ccc([N+](=O)[O-])cc2)C(c2ccc(F)cc2)=NN1c1ccccc1,-24%,u,-28%,-14%,-51*
COc1ccc(CC(=O)N/N=C(\C)c2cccnc2)cc1,22%,-9%,8%,11%,3
COc1cc(-c2nc(-c3ccc(NC(=O)c4ccc5c(c4)OCO5)cc3)no2)cc(OC)c1OC,u,u,5.2µM*,4.6µM*,u
CC(C)N(C)c1ncnc2c1ncn2[C@H]1CN(Cc2cccs2)C[C@@H](CO)O1,u,u,15%,-1%,10
CCOc1cc(/C=C/C(=O)O)ccc1OCc1ccccc1,6%,-6%,-17%,-16%,15
COc1cc(Br)c(CCNC(=O)Cc2ccccc2)cc1OC,-23%,-30%,19%,30%,6
CC(C)Cc1nc(SCC(=O)N2CCCC2)c2c(=O)n(C)c(=O)n(C)c2n1,-1%,-4%,1%,0%,49
Cc1ccc2nc(-c3ccccc3)cc(C(=O)NCC(c3ccco3)N(C)C)c2c1 (stereo not drawn),u,u,-4%,4%,-10
COC(=O)C=C1CCC2C3CCC4=CC(=O)C(Br)CC4(C)C3C(=O)CC12C (stereo not drawn),16µM*,u,-15%,-11%,-95*
CCOc1cccc2cc(-c3nc(-c4ccccc4C)no3)c(=O)oc12,u,-14%,x,x,x
Cc1cccc(N2CCN(C(=O)CCCn3c(=O)c4cccn4c4cccnc43)CC2)c1C,18µM*,u,u,u,-24
COC[C@@H]1CCCN1c1ccc2c(c1)O[C@H](COCc1ccccc1)CN([C@H](C)c1ccccc1)S2(=O)=O,21µM*,u,-2%,12%,16
O=c1[nH]c(C2CCN(S(=O)(=O)Cc3ccccc3)CC2)nc2c1nnn2Cc1cccc(Cl)c1,18µM*,16µM*,u,u,-12
CCOC(=O)Cn1nc(C)c(NC(=O)COc2ccc(Cl)cc2C)c1C,8.2µM*,9.2µM*,x,x,x
Cc1cc(C(=O)NCCCN2CC(C)CC(C)C2)n(-c2ccccc2)n1 (stereo not drawn),-1%,2%,1%,-8%,4
COc1ccccc1Cc1c(-c2ccc(C#N)cc2)nc2c3ccccc3ccn12,21µM*,21µM*,-17%,-23%,-8
CCCn1nc(NS(=O)(=O)c2cccc3nonc23)c2cc3cccc(C)c3nc21,-28%,-24%,-2%,-25%,13
CC1CN(S(=O)(=O)c2ccc(C(=O)Nc3nnc(-c4ccc5c(c4)CCCC5)o3)cc2)CC(C)O1 (stereo not drawn),12µM*,6.5µM*,-25%,-23%,2
CCc1ccc(C(=O)C(C)OC(=O)c2nc3nc(C)cc(C)n3n2)cc1 (stereo not drawn),11%,-16%,6%,1%,-8
Cc1ccc(S(=O)(=O)NCc2ccccc2)cc1C(=O)N(C)Cc1ccc(F)cc1,u,u,-2%,18%,35
CCOC(=O)c1c(C)c(C(=O)N2CCN(C(=O)c3ccco3)CC2)c(C)n1C,12%,-2%,7%,-2%,-13
O=S(=O)(c1ccc(F)cc1)N1CCN(CC(O)COc2ccccc2F)CC1 (stereo not drawn),-22%,-1%,2%,2%,14
BrC(/C=N/Nc1nc(N2CCOCC2)nc(N2CCOCC2)n1)=C/c1ccccc1,21µM*,16µM*,-11%,-6%,u
N#CCCN/N=C(\Cc1nc2ccccc2[nH]1)c1ccccc1,u,u,-19%,-15%,-13
Cc1csc(N=Cc2ccc([N+](=O)[O-])o2)n1,10µM*,15µM*,-4%,-11%,-12
COC(=O)CCC(NS(=O)(=O)OCC(Cl)(Cl)Cl)c1ccccc1 (stereo not drawn),u,-28%,2%,6%,25
